Compounds with a hit are over-represented: about 17% of the library has one in this group of screens.
S2 tox: Viability Counterscreen for Primary qHTS for Inhibitors of ATXN expression | S2 cells (HEK-293 line with an ATXN2-luciferase reporter) viability, CellTiter-Fluor protease fluorescence, 24 h | Potency, µM (top dose mostly 56.7 µM), most hits filed as cytotoxic | 400,000 compounds, 0.49% hits | AID 651635, 2014; further: nearly all actives have a fitted effect of over 40% in size
DT40 TDP1 no CPT: qHTS for Inhibitors of human tyrosyl-DNA phosphodiesterase 1 (TDP1): qHTS in cells in absence of CPT; 420,000 compounds, 15% hits; Potency, µM (top dose mostly 46.2 µM), actives largely listed as inhibitors; DT40 Tdp1-/- hTDP1 cells, no CPT, ATP luminescence, 48 h; further: nearly all actives have a fitted effect of over 55% in size
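Growth kinetics read by CellTiter-Glo luminescence after ≥48 hr at 37 °C. Cells: DT40 Tdp1-/- stably carrying human TDP1, 400 per well, compound exposure in the absence of CPT (DMSO vehicle).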
HepG2 tox: qHTS for Inhibitors of TGF-b: Cytotox Counterscreen. HepG2 CAGA-GFP viability, ATP luminescence, 18 h. Potency, µM (top dose mostly 46.1 µM), hits mostly cytotoxic. 410,000 compounds, 0.76% hits
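HepG2 CAGA-GFP cells (1000/well, DMEM with 1% FBS) received compound, then TGF-beta at 500 pg/mL final, and were incubated 18 hours at 37 degrees C. Viability was read by CellTiter-Glo luminescence. Media-only wells were set as complete cell-killing and DMSO as no toxicity.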
TGFb inhibitor: qHTS for Inhibitors of TGF-b | HepG2 CAGA-GFP TGF-b/SMAD3 reporter, GFP fluorescence, 18 h; TGF-beta stimulated, 500 pg/mL final | Potency, µM (doses to about 46.1 µM), actives largely listed as inhibitors | 410,000 compounds, 1.2% hits | AID 588855, 2011; further: nearly all actives have a fitted effect of over 65% in size
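Per well, imaged GFP fluorescence of HEPG2 CAGA-GFP cells gives the signal; cells get compound, then TGF-beta (500 pg/mL final), 18 h at 37 degrees C; %Activity versus -TGF-beta and +DMSO controls.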
DT40 TDP1 CPT: qHTS for Inhibitors of human tyrosyl-DNA phosphodiesterase 1 (TDP1): qHTS in cells in presence of CPT; AID 686979, 2013; Potency, µM (doses to about 46.2 µM), actives largely listed as inhibitors; chicken DT40 Tdp1-/-;hTDP1 cells + 20 nM CPT, ATP luminescence, 48 h; 420,000 compounds, 12% hits; further: nearly all actives have a fitted effect of over 55% in size
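Chicken DT40 Tdp1-/- cells complemented with human TDP1, 400 cells/well, exposed to compounds plus 20 nM camptothecin for at least 48 h at 37 C; viability read as ATP content by CellTiter-Glo luminescence.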
ATXN2 expr inh: Primary qHTS for Inhibitors of ATXN expression; 360,000 compounds, 0.72% hits; Potency, µM (top dose mostly 57 µM), most hits filed as inhibitors; AID 1745845, 2022; HEK-293 ATXN2-luciferase reporter, luminescence, 24 h; further: nearly all actives have a fitted effect of over 55% in size
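ATXN2-luciferase reporter cells (luciferase flanked by upstream and downstream ATXN2 gene portions) were treated 24 h at 37 °C with compounds at up to 57 uM. SteadyGlo luminescence gave expression; GF-AFC fluorescence gave viability.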
Numbers stand for hits; - = inactive; ? = inconclusive; . = no result shown; [ ] = dose if it differs, or a comment. The call rests on the fitted dose curve; in most records, active means well fitted curve in the direction sought with a large enough effect; inconclusive means small, poorly fitted or top-dose-only effect, or another doubt; inactive means no such curve, though single readings can be large; an effect the other way counts as inactive or inconclusive.

SMILES	S2 tox	DT40 TDP1 no CPT	HepG2 tox	TGFb inhibitor	DT40 TDP1 CPT	ATXN2 expr inh
CC1CN(Cc2ccco2)C(=S)NC1=O (stereo not given)	-	-	-	-	-	-
O=C(NC1CC(=O)N(c2ccc3c(c2)OCCO3)C1)N1CCC(O)CC1 (stereo not given)	-	-	-	?	-	-
FC(F)(F)c1cccc(N2CCN(c3ncnc4c3nc3n4CCCC3)CC2)c1	.	9.2µM	-	?	9.2µM	.
O=C(COc1ccc(Br)cc1)NCCNC(=O)c1ccccn1	-	-	-	-	-	-
CCCCN(CC)CCNC(=O)c1cc2c(=O)n(C)c3ccccc3c2s1	-	23µM	13µM	?	?	-
Cc1cc(-c2csc3nc[nH]c(=S)c23)cc(C)c1C	?	5.17µM	-	?	5.8µM	?
COc1ccc(-c2nc(C#N)c(N3CCCCCC3)o2)cc1	-	17.8µM	-	-	18.4µM	-
NS(=O)(=O)c1ccc(N=Nc2c[nH]c(=O)c(O)c2)cc1	17.8µM	?	-	-	?	-
C[n+]1ccccc1COc1ccc(C(C)(C)C)cc1	-	2.3µM	-	-	2.1µM	-
CCOC(=O)c1c(C)c(C)n(Cc2ccc(OC)c(OC)c2)c1C	-	18µM	-	?	21µM	-
O=CC(=Cc1ccccc1)c1ccccc1	-	?	-	-	-	.
CCOC(=O)Cn1c(-c2cccnc2Cl)nc2cc(Cl)c(Cl)cc21	-	-	-	-	-	-
O=C(c1cc2ccccc2[nH]1)c1cc2cc(O)ccc2[nH]1	.	16µM	-	?	?	.
O=C(NCC1CCCCC1)C1(CC2CC(c3cccc(Br)c3)=NO2)CCNCC1 (stereo not given)	.	16.4µM	15.8µM	?	16.4µM	?
CCOC(=O)C1CCCN(c2cc(C)nc3cc(-c4ccc(Cl)cc4)nn23)C1 (stereo not given)	-	23.1µM	-	-	?	-
CCCCc1ccccc1NC(=S)NC1CCCC1	-	18µM	-	?	?	?
C=CC[C@H](CC(=O)N[C@H](CO)Cc1ccccc1)C(=O)N[C@H](COC(=O)[C@@H](CC=C)CC(=O)OC(C)(C)C)Cc1c[nH]c2ccccc12	?	?	-	-	?	-
COc1ccc2c(=O)c3c(=O)n(Cc4ccco4)c(-c4ccco4)nc3oc2c1	-	?	-	-	20µM	-
S=c1[nH]cnc2scc(-c3ccc(Cl)cc3)c12	-	?	-	-	?	-
Cc1cc(Cl)ccc1C(=O)C1CCCN(C(=O)c2cccc(N3CCCC3=O)c2)C1 (stereo not given)	-	?	-	-	16.4µM	-
COc1cc(/C=C/C(=O)OCC(=O)NCc2ccco2)ccc1O	?	16.4µM	-	?	20.6µM	-
S=C1Nc2ccccc2CS1	-	?	-	-	-	.
COC(=O)Nc1ccc(Cn2cc(C(F)(F)F)ccc2=O)cc1	-	-	-	-	-	-[11.3 µM]
Cc1c(Cl)ccc2c(C(=O)NCCN3CCCCC3)cc(-c3ccccn3)nc12	?	9.2µM	-	-	?	-
CCCOc1ccc(CCC(=O)N/N=C/c2ccc([N+](=O)[O-])o2)cc1	?	-	-	?	16.4µM	.
COc1ccc(CNCc2ccc3ccccc3c2)c(OC)c1	-	16µM	-	?	16µM	.
O=C(Nc1cccc(Oc2ccccc2)c1)C1Cc2c(-c3ccccc3)ccnc2O1 (stereo not given)	-	?	-	-	23.1µM	-
COc1cc(/C=N/Nc2nc3ccccc3s2)cc([N+](=O)[O-])c1O	-	?	-	-	?	.
O=C(NCCN1CCCC1)c1cc(-c2ccncc2)nc2ccc(S(=O)(=O)N3CCOCC3)cc12	-	-	-	-	-	-
